Experimental data taken from PubChem BioAssay AID1159580 (chemical genetic matrix, 2015).
About 2,000 (36%) of roughly 5,500 compounds were called active. Another 18% or so got no clear call; they are omitted. No stated cut-off is given here; in the data, active means normalized growth mostly below about 0.91 (no sharp cut-off); inconclusive means no clear call, values can overlap the other calls; inactive means mostly above about 0.92. This is one part of the list.

Experiment: chemical genetic growth profiling, strain panel (AID 1159580);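 further: tested at 20 µM; growth read once vehicle control cultures reached saturation at 30 °C; 1 = growth at the plate median or of vehicle wells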
Conditions: S. cerevisiae deletion strains, growth OD

Measured: normalized growth

C=C1C2CC[C@H]3[C@]4(C)C[C@H](OC5OC(CO)C(OS(=O)(=O)O)C(OS(=O)(=O)O)C5OC(=O)CC(C)C)C[C@@H](C(=O)O)[C@H]4CC[C@]3(C2)[C@H]1O (some centres undefined)
inactive: locus YAL013W, strain DEP1, stronger effect = lower value 1.01 | locus YAL021C, strain ccr4, stronger effect = lower value 0.974 | locus YAL026C, strain drs2, stronger effect = lower value 1.01 | locus YAL030W, strain snc1, stronger effect = lower value 1.01 | locus YBL061C, strain skt5, stronger effect = lower value 1.01 | locus YBR009C, strain hhf1, stronger effect = lower value 1.02 | locus YBR021W, strain FUR4, stronger effect = lower value 1.02 | locus YBR023C, strain chs3, stronger effect = lower value 1.01 | locus YBR171W, strain sec66, stronger effect = lower value 1.01 | locus YBR229C, strain ROT2, stronger effect = lower value 1.01 | locus YBR231C, strain swc5, stronger effect = lower value 1.02 | locus YBR279W, strain paf1, stronger effect = lower value 1.01 | locus YCL011C, strain gbp2, stronger effect = lower value 1.01 | locus YCL016C, strain dcc1, stronger effect = lower value 1 | locus YCL029C, strain bik1, stronger effect = lower value 0.983 | locus YCL061C, strain MRC1, stronger effect = lower value 1.01 | locus YCL069W, strain vba3, stronger effect = lower value 1.02 | locus YCR088W, strain abp1, stronger effect = lower value 1.01 | locus YDL005C, strain med2, stronger effect = lower value 1 | locus YDL035C, strain GPR1, stronger effect = lower value 1.01 | locus YDL040C, strain nat1, stronger effect = lower value 1 | locus YDL074C, strain BRE1, stronger effect = lower value 1.04 | locus YDL101C, strain DUN1, stronger effect = lower value 1.02 | locus YDL134C, strain PPH21, stronger effect = lower value 1.01 | locus YDL185W, strain tfp1, stronger effect = lower value 0.986 | locus YDL192W, strain arf1, stronger effect = lower value 0.986 | locus YDR001C, strain nth1, stronger effect = lower value 1.01 | locus YDR069C, strain doa4, stronger effect = lower value 1.02 | locus YDR101C, strain arx1, stronger effect = lower value 0.979 | locus YDR137W, strain rgp1, stronger effect = lower value 1.01 | locus YDR150W, strain NUM1, stronger effect = lower value 1.01 | locus YDR159W, strain sac3, stronger effect = lower value 1.01 | locus YDR162C, strain NBP2, stronger effect = lower value 1.04 | locus YDR195W, strain ref2 0.999 | locus YDR297W, strain sur2, stronger effect = lower value 1.01 | locus YDR318W, strain mcm21, stronger effect = lower value 0.978 | locus YDR334W, strain swr1, stronger effect = lower value 1.01 | locus YDR335W, strain msn5, stronger effect = lower value 1.01 | locus YDR388W, stronger effect = lower value 0.988 | locus YDR392W, strain spt3, stronger effect = lower value 0.942 | locus YDR502C, strain sam2, stronger effect = lower value 0.994 | locus YEL003W, strain gim4, stronger effect = lower value 1.01 | locus YEL037C, strain rad23, stronger effect = lower value 1.01 | locus YEL061C, strain CIN8 (second series), stronger effect = lower value 1 | locus YEL061C, strain CIN8, stronger effect = lower value 1 | locus YER015W, strain faa2, stronger effect = lower value 1.01 | locus YER016W, strain bim1, stronger effect = lower value 1.01 | locus YER110C, stronger effect = lower value 0.975 | locus YER111C, strain swi4, stronger effect = lower value 1.01 | locus YER155C, strain BEM2 (second series), stronger effect = lower value 1.02 | locus YER155C, strain BEM2, stronger effect = lower value 1.02 | locus YER167W, strain BCK2, stronger effect = lower value 1 | locus YFR010W, strain ubp6, stronger effect = lower value 1.01 | locus YGL078C, strain dbp3, stronger effect = lower value 0.978 | locus YGL086W, strain mad1, stronger effect = lower value 0.972 | locus YGL167C, strain pmr1, stronger effect = lower value 1.01 | locus YGL173C, strain kem1, stronger effect = lower value 1.01 | locus YGL227W, strain vid30, stronger effect = lower value 1.01 | locus YGL240W, strain doc1, stronger effect = lower value 1.03 | locus YGL248W, strain PDE1, stronger effect = lower value 1.01 | locus YGL253W, strain hxk2, stronger effect = lower value 1.01 | locus YGR078C, strain PAC10, stronger effect = lower value 1.03 | locus YGR135W, strain pre9, stronger effect = lower value 0.987 | locus YGR229C, strain SMI1, stronger effect = lower value 1.02 | locus YGR252W, strain gcn5, stronger effect = lower value 1.02 | locus YHR013C, strain ard1, stronger effect = lower value 0.999 | locus YHR027C, strain rpn1, stronger effect = lower value 1.01 | locus YHR030C, strain SLT2, stronger effect = lower value 1 | locus YHR079C, strain IRE1 (second series), stronger effect = lower value 0.987 | locus YHR094C, strain hxt1, stronger effect = lower value 0.988 | locus YHR129C, strain ARP1, stronger effect = lower value 1.01 | locus YHR142W, strain chs7, stronger effect = lower value 0.985 | locus YHR200W, strain rpn10, stronger effect = lower value 0.996 | locus YIL066C, strain RNR3, stronger effect = lower value 1.02 | locus YIL073C, strain SPO22, stronger effect = lower value 0.966 | locus YIL125W, strain kgd1, stronger effect = lower value 0.97 | locus YIR030C, strain dcg1, stronger effect = lower value 0.99 | locus YJL092W, strain hpr5, stronger effect = lower value 1.01 | locus YJL095W, strain BCK1 (second series), stronger effect = lower value 1.01 | locus YJL095W, strain BCK1, stronger effect = lower value 1.02 | locus YJL115W, strain asf1, stronger effect = lower value 1.01 | locus YJL129C, strain trk1, stronger effect = lower value 1.01 | locus YJL134W, strain LCB3, stronger effect = lower value 1.01 | locus YJL154C, strain vps35, stronger effect = lower value 1.01 | locus YJL164C, strain tpk1, stronger effect = lower value 1 | locus YJL166W, strain qcr8, stronger effect = lower value 1 | locus YJL168C, strain set2, stronger effect = lower value 0.985 | locus YJL187C, strain SWE1 (second series), stronger effect = lower value 1.02 | locus YJL187C, strain SWE1, stronger effect = lower value 1.02
